This note sets out measurements from the supplement of paper PMC9262897, “Low-cost anti-mycobacterial drug discovery using engineered E. coli” (Nature Communications, 2022).

± gives the standard deviation of the averaged measurements.

Holding throughout (experiment): growth (OD600 after 10 h); higher = more growth (less inhibition)
Assay [1] deals with E. coli TESEC Alr+ wild-type control. The settings on record: compound 0.1 mM; raw OD600 reference: median of DMSO wells 0.241, cell-free background 0.041. Here is the method: (§1)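 TESEC Mtb Alr E. coli, or the Alr+ wild-type control, in 384-well plates with Prestwick library compounds at 0.1 mM and 1% DMSO, across arabinose induction levels of 1E3 to 1E7 nM. Growth is read as OD600 after 10 h at 37 °C in triplicate biological replicates.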

In assay [2] the test system is E. coli TESEC Mtb Alr. Conditions: compound 0.1 mM. Here is the method: as §1
A further assay deals with E. coli TESEC Mtb Asd. The settings on record: compound 0.1 mM. Here is the method: (§2)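 TESEC E. coli strains in which the native enzyme is deleted and replaced by arabinose-inducible Mtb Asd, DapB, CysH or TrpD, each grown in its selective medium. Strains were screened against the Prestwick library at 0.1 mM and 1% DMSO in 384-well format at low and high arabinose induction. Growth is read as OD600 after 10 h in triplicate.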

The next assay relates to E. coli TESEC Mtb DapB. Conditions: compound 0.1 mM. Here is the method: as §2
In assay [3] the test system is E. coli TESEC Alr+ wild-type control. The settings on record: compound 0.1 mM; raw OD600 reference: median of DMSO wells 0.49, cell-free background 0.052. Here is the method:
(§3)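 TESEC Mtb Alr E. coli (ΔaraC ΔtolC ΔentC Δalr ΔdadX, arabinose-inducible Mtb Alr) or the Alr+ wild-type control strain, grown in defined M9-fructose medium without D-alanine in 96-well plates with Prestwick library compounds at 0.1 mM and 1% DMSO. Low Alr induction is 0.1 µM arabinose and high induction is 10 mM arabinose.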

Assay [4] relates to E. coli TESEC Mtb Alr. Conditions: compound 0.1 mM. Here is the method: as §3
The source holds these as a separate data set.

The mark [5] stands for this setting: arabinose 1000 nM, raw OD600 reference: median of DMSO wells 0.294, cell-free background 0.041.
Setting [6] is: arabinose 10000 nM, raw OD600 reference: median of DMSO wells 0.264, cell-free background 0.041.
[7] abbreviates: arabinose 100000 nM, raw OD600 reference: median of DMSO wells 0.201, cell-free background 0.041.
Setting [8] is: arabinose 1000000 nM, raw OD600 reference: median of DMSO wells 0.193, cell-free background 0.041.
[9] abbreviates: arabinose 10000000 nM, raw OD600 reference: median of DMSO wells 0.146, cell-free background 0.041.
Setting [10] is: arabinose induction (level): High, raw OD600 reference: median of DMSO wells 0.331, cell-free background 0.041.
The mark [11] stands for this setting: arabinose induction (level): Low, raw OD600 reference: median of DMSO wells 0.417, cell-free background 0.041.
The mark [12] stands for this setting: arabinose induction (level): High, raw OD600 reference: median of DMSO wells […], cell-free background 0.041.
The mark [13] stands for this setting: arabinose induction (level): Low, raw OD600 reference: median of DMSO wells 0.227, cell-free background 0.041.
Where [14] appears, read: arabinose 100 nM, raw OD600 reference: median of DMSO wells 0.413, cell-free background 0.052.
Where [15] appears, read: arabinose 10000000 nM, raw OD600 reference: median of DMSO wells […], cell-free background 0.052.

In the case of `C#C[C@]1(O)CC[C@H]2[C@@H]3CCC4=CCCC[C@@H]4[C@H]3CC[C@@]21C` [Lynestrenol], the growth in assay [1] stood at 0.237 ± 0.0046; with E. coli TESEC Mtb Alr [2] (setting [5]) it was 0.297 ± 0.0055; in the assay with E. coli TESEC Mtb Alr [2] (setting [6]), 0.266 ± 0.015; in the assay on E. coli TESEC Mtb Alr [2] (setting [7]), 0.18 ± 0.033; with E. coli TESEC Mtb Alr [2] (setting [8]), 0.164 ± 0.0081; in the assay on E. coli TESEC Mtb Alr [2] (setting [9]), 0.15 ± 0.0066. The growth in the assay with E. coli TESEC Mtb Asd (setting [10]) came to 0.312 ± 0.033; in the assay with E. coli TESEC Mtb Asd (setting [11]), 0.387 ± 0.039; in the assay on E. coli TESEC Mtb DapB (setting [12]), 0.174 ± 0.0039; in the assay on E. coli TESEC Mtb DapB (setting [13]), 0.198 ± 0.027; in assay [3], 0.451 ± 0.013; in the assay with E. coli TESEC Mtb Alr [4] (setting [14]), 0.394 ± 0.0051. In the assay on E. coli TESEC Mtb Alr [4] (setting [15]), this compound showed a growth of 0.289 ± 0.0077.
Take `Clc1ccc2c(c1)C(N1CCNCC1)=Nc1ccccc1O2` [Amoxapine]: the growth in assay [1] is 0.162 ± 0.0094; in the assay with E. coli TESEC Mtb Alr [2] (setting [5]), 0.171 ± 0.0069; in the assay on E. coli TESEC Mtb Alr [2] (setting [6]) it was 0.16 ± 0.0024; in the assay with E. coli TESEC Mtb Alr [2] (setting [7]), 0.162 ± 0.0019; with E. coli TESEC Mtb Alr [2] (setting [8]) it was 0.0713 ± 0.0015; with E. coli TESEC Mtb Alr [2] (setting [9]), 0.105 ± 0.0015. For the same compound, the growth in the assay on E. coli TESEC Mtb Asd (setting [10]) came to 0.178 ± 0.01; with E. coli TESEC Mtb Asd (setting [11]), 0.201 ± 0.0093; with E. coli TESEC Mtb DapB (setting [12]), 0.159 ± 0.03; with E. coli TESEC Mtb DapB (setting [13]), 0.173 ± 0.041; in assay [3], 0.43 ± 0.061; in the assay on E. coli TESEC Mtb Alr [4] (setting [14]), 0.396 ± 0.005. The compound further returned a growth with E. coli TESEC Mtb Alr [4] (setting [15]) of 0.291 ± 0.023.
For the compound `N#Cc1cc(NC(=O)C(=O)O)c(Cl)c(NC(=O)C(=O)O)c1` [Lodoxamide], the growth was 0.264 ± 0.0031 in assay [1]; 0.315 ± 0.006 in the assay with E. coli TESEC Mtb Alr [2] (setting [5]); 0.2862 ± 0.0018 in the assay on E. coli TESEC Mtb Alr [2] (setting [6]); 0.173 ± 0.0062 in the assay on E. coli TESEC Mtb Alr [2] (setting [7]); 0.205 ± 0.013 in the assay with E. coli TESEC Mtb Alr [2] (setting [8]); 0.134 ± 0.0054 in the assay on E. coli TESEC Mtb Alr [2] (setting [9]). For the same compound, the growth is 0.228 ± 0.029 with E. coli TESEC Mtb Asd (setting [10]); 0.366 ± 0.035 in the assay on E. coli TESEC Mtb Asd (setting [11]); 0.222 ± 0.018 in the assay on E. coli TESEC Mtb DapB (setting [12]); 0.235 ± 0.03 with E. coli TESEC Mtb DapB (setting [13]); 0.579 ± 0.069 in assay [3]; 0.404 ± 0.014 in the assay with E. coli TESEC Mtb Alr [4] (setting [14]). In the assay with E. coli TESEC Mtb Alr [4] (setting [15]), this compound had a growth of 0.348 ± 0.024.
As to `Clc1cc(Cl)c(OCC#CI)cc1Cl` [Haloprogin], the growth in assay [1] was 0.128 ± 0.027; in the assay with E. coli TESEC Mtb Alr [2] (setting [5]), 0.249 ± 0.015; in the assay with E. coli TESEC Mtb Alr [2] (setting [6]), 0.197 ± 0.0027; in the assay on E. coli TESEC Mtb Alr [2] (setting [7]), 0.216 ± 0.004; with E. coli TESEC Mtb Alr [2] (setting [8]), 0.137 ± 0.0043; in the assay with E. coli TESEC Mtb Alr [2] (setting [9]) it was 0.168 ± 0.0052. Also, the growth in the assay with E. coli TESEC Mtb Asd (setting [10]) was determined as 0.242 ± 0.037; in the assay with E. coli TESEC Mtb Asd (setting [11]) it was 0.276 ± 0.095; in the assay on E. coli TESEC Mtb DapB (setting [12]), 0.245 ± 0.04; in the assay with E. coli TESEC Mtb DapB (setting [13]), 0.259 ± 0.018; in assay [3], 0.195 ± 0.037; with E. coli TESEC Mtb Alr [4] (setting [14]), 0.386 ± 0.027. In the assay with E. coli TESEC Mtb Alr [4] (setting [15]), the growth is 0.104 ± 0.0032.
